In PubChem BioAssay (Tox21):
Results filed as inconclusive are left out. Calls of active or inactive are those of the source. Unless noted, the call rests on the fitted dose curve; in most records, active means well fitted curve in the direction sought with a large enough effect in the repeat runs; inconclusive means weak or mixed curves; inactive means no such curve, though single readings can be large; an effect the other way counts as inactive or inconclusive.

Legend:
[1] = qHTS assay for small molecule agonists of the p53 signaling pathway (AID 651631; calls by dose curve; further: nearly all actives have a fitted effect of over 15% in size)
How it was run: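 HCT-116 cells carrying a beta-lactamase reporter under p53 response elements were dosed with compound for 16 h at 37 °C. LiveBLAzer B/G FRET substrate was then added for 2 h at room temperature, and fluorescence intensity was read to detect pathway agonism.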

[2] = qHTS assay for small molecules that induce genotoxicity in human embryonic kidney cells expressing luciferase-tagged ATAD5 (AID 651632); further: nearly all actives have a fitted effect of over 15% in size
How it was run: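 Cells were seeded at 2,000 per well, dosed with compound, and incubated 16 hr at 37C in 5% CO2. Luciferase activity was then quantified after a 30 min room-temperature incubation with Amplite.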

[3] = qHTS assay for small molecule agonists of the p53 signaling pathway - cell viability (AID 651633; calls by dose curve;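 further: p53RE-bla HCT reporter cells with a stable beta-lactamase p53 reporter; series mostly up to about 83 µM; nearly all actives have a fitted effect of over 30% in size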)
How it was run: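 p53RE-bla cells were treated with compound for 16 hours at 37 C. Cytotoxicity was then measured as CellTiter-Glo luminescence after 30 min at room temperature.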

[4] = qHTS assay for small molecules that induce genotoxicity in human embryonic kidney cells expressing luciferase-tagged ATAD5 - cell viability (AID 651634; calls by dose curve; further: nearly all actives have a fitted effect of over 25% in size)
How it was run: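 Cells (HEK293T, luciferase-tagged ATAD5) are seeded at 2,000 per well, dosed with compound or DMSO vehicle, and incubated 15.5 hr at 37C and 5% CO2. CellTiter-Fluor is added for 30 min before fluorescence is measured.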

[5] = qHTS assay for small molecule disruptors of the mitochondrial membrane potential - cell viability (AID 720634; calls by dose curve;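 further: human HepG2 liver cancer cells; series mostly up to about 83 µM; nearly all actives have a fitted effect of over 20% in size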)
How it was run: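 Cytotoxicity was measured by ATP quantitation in HepG2 wells that had first been treated with compound for 1 hr and stained with m-MPI dye; CellTiter-Glo incubation was 30 min at room temperature.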

[6] = qHTS assay to test for compound auto fluorescence at 590 nm (red) in HepG2 cells (AID 720674)
How it was run: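 Fluorescence at 590 nm emission following 540 nm excitation was recorded from HepG2 wells one hour after compound transfer, with DMSO-only wells as vehicle and Rose Bengal sodium equivalency as the scale.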

[7] = qHTS assay to test for compound auto fluorescence at 460 nm (blue) in HEK293 cells (AID 720678)
How it was run: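 After cell attachment (4-5 hr, 37C), compounds were pinned onto HEK293 monolayers in 10% dialyzed FBS medium. The blue channel (405/460 nm) was read following overnight culture. Equivalency was calculated against triamterene.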

[8] = qHTS assay to test for compound auto fluorescence at 590 nm (red) in HEK293 cells (AID 720679)
How it was run: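 Plates of HEK293 cells (10% dialyzed FBS) are treated with 23 nL compound or DMSO vehicle after a 4-5 hr attachment period, incubated overnight at 37C, and read for red fluorescence at 540/590nm.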

[9] = qHTS assay to test for compound auto fluorescence at 535 nm (green) in HEK293 cells (AID 720680)
[10] = qHTS assay to test for compound auto fluorescence at 460 nm (blue) in HEK293 cell free culture (AID 720681)
How it was run: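 Compounds were added to cell-free DMEM with 10% FBS and fluorescence read directly. The blue channel used 405 nm excitation and 460 nm emission, with triamterene as the reference fluorophore.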

[11] = qHTS assay to test for compound auto fluorescence at 535 nm (green) in HEK293 cell free culture (AID 720682)
How it was run: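 Green-label autofluorescence (485 nm excitation, 535 nm emission) measured on compound added to cell-free culture medium (DMEM, 10% FBS). Output is expressed relative to fluorescein.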

[12] = qHTS assay to test for compound auto fluorescence at 590 nm (red) in HEK293 cell free culture (AID 720683)
How it was run: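 Cell-free wells of DMEM with 10% FBS received compound, and intrinsic fluorescence was read at excitation/emission 540/590 nm. Values expressed as equivalence to Rose Bengal sodium.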

[13] = qHTS assay to test for compound auto fluorescence at 590 nm (red) in HepG2 cell free culture (AID 720684)
How it was run: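 Auto fluorescence equivalency versus Rose Bengal sodium, red channel Ex/Em 540/590 nm; compounds in cell-free MEM/10% FBS; DMSO vehicle control.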

[14] = qHTS assay to test for compound auto fluorescence at 460 nm (blue) in HepG2 cell free culture (AID 720685)
How it was run: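 Cell-free plates of MEM plus 10% FBS received 23 nL compound or DMSO vehicle; blue-channel (405/460 nm) intensity scored against triamterene as reference fluorophore.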

[15] = qHTS assay to test for compound auto fluorescence at 535 nm (green) in HepG2 cell free culture (AID 720686)
[16] = qHTS assay to test for compound auto fluorescence at 460 nm (blue) in HepG2 cells (AID 720687)
How it was run: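 HepG2 cells in MEM with 10% FBS, attached overnight at 37 C, were exposed to compound or DMSO for 1 hr at 37 C, 5% CO2. Blue fluorescence was read at 405/460 nm, with triamterene as reference fluorophore.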

[17] = molecular target: Glucocorticoid receptor (Homo sapiens) (UniProt P04150); test: qHTS assay to identify small molecule agonists of the glucocorticoid receptor (GR) signaling pathway (AID 720691; active means well fitted activation curve with a large enough effect in the signal ratio in the repeat runs, not every such curve was filed as active; the % refers to the signal ratio)
Glucocorticoid receptor (Homo sapiens), sequence (P04150 whole entry, looked up): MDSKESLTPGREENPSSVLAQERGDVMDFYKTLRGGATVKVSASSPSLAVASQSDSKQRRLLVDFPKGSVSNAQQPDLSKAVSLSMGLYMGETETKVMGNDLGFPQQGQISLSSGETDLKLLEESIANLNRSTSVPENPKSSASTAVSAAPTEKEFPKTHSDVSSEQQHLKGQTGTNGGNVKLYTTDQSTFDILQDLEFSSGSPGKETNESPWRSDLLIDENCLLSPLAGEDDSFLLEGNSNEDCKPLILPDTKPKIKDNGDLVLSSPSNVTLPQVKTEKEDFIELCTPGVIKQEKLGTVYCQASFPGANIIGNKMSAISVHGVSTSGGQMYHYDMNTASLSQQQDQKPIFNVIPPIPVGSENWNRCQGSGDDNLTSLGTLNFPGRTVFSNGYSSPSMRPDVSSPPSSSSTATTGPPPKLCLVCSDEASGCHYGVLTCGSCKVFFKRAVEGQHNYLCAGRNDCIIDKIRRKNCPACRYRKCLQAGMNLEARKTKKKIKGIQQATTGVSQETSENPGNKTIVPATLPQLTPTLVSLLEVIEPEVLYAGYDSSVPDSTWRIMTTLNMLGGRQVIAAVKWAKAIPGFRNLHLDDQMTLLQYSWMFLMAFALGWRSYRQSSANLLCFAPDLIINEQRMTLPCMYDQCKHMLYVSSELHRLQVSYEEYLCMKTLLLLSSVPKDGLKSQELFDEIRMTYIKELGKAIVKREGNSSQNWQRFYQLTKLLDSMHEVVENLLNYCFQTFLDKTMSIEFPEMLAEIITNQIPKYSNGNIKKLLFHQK
How it was run: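 Steps: seed GR-bla HeLa cells, incubate 4 h at 37 C/5% CO2; pin-transfer DMSO-dissolved compounds; incubate 18 h at 37 C; add LiveBLAzer B/G FRET substrate; after 2 h at room temperature, measure fluorescence.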

[18] = molecular target: Glucocorticoid receptor (Homo sapiens) (UniProt P04150); test: qHTS assay to identify small molecule antagonists of the glucocorticoid receptor (GR) signaling pathway (AID 720692; active means well fitted inhibition curve with a large enough effect in the signal ratio in the repeat runs, not every such curve was filed as active; the % refers to the signal ratio)
How it was run: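 Antagonism was scored as loss of dexamethasone-driven (5 nM final) reporter signal in HeLa cells bearing a glucocorticoid response element–beta-lactamase construct, after 18 h compound exposure at 37 C and 2 h FRET substrate loading.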

[19] = qHTS assay to test for compound auto fluorescence at 535 nm (green) in HepG2 cells (AID 720675)
[20] = qHTS assay for small molecule disruptors of the mitochondrial membrane potential (AID 720635)
How it was run: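 HepG2 cells exposed to compound 1 hr at 37C, then Mito-MPS dye 30 min. Ratio read of aggregate (540/590 nm) versus monomer (490/535 nm) fluorescence.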

Measured: Potency

COc1cc(O)cc(O)c1
inactive: [1] | [2] | [3] | [4] | [5] | [6] | [7] | [8] | [9] | [10] | [11] | [12] | [13] | [14] | [15] | [16]

COc1cccc(OC)c1
inactive: [1] | [2] | [3] | [4] | [5] | [6] | [7] | [8] | [9] | [10] | [11] | [12] | [13] | [14] | [15] | [16] | [17] | [18]

O=C(O)C(O)[C@H](O)[C@@H](O)[C@H](O)[C@H](O)CO (stereo not given in full)
inactive: [1] | [2] | [3] | [4] | [6] | [19] | [7] | [8] | [9] | [10] | [11] | [12] | [13] | [14] | [15] | [16] | [17] | [18]

Cc1ccccc1C(=O)O
inactive: [1] | [3] | [4] | [5] | [20] | [6] | [19] | [7] | [8] | [9] | [10] | [11] | [12] | [13] | [14] | [15] | [16]

CCCCCOC(=O)Nc1nc(=O)n([C@@H]2O[C@H](C)[C@@H](O)[C@H]2O)cc1F
inactive: [1] | [2] | [3] | [4] | [5] | [6] | [7] | [8] | [9] | [10] | [11] | [12] | [13] | [14] | [15] | [16]

OCC(O)[C@@H](O)[C@H](O)[C@H](O)CO[C@H]1O[C@H](CO)[C@@H](O)[C@H](O)[C@H]1O (stereo not given in full)
inactive: [1] | [2] | [3] | [4] | [5] | [6] | [7] | [8] | [9] | [10] | [11] | [12] | [13] | [14] | [15] | [16] | [17] | [18]

CC(C)(O)c1ccccc1
inactive: [1] | [2] | [3] | [4] | [5] | [6] | [19] | [7] | [8] | [9] | [10] | [11] | [13] | [14] | [15] | [16] | [17] | [18]

C=C(C)C(=O)NCCCN(C)C
inactive: [1] | [2] | [3] | [4] | [5] | [6] | [7] | [8] | [9] | [10] | [11] | [12] | [13] | [14] | [15] | [16] | [17]

CCCC(C)C(=O)O (stereo not given)
inactive: [1] | [2] | [3] | [4] | [5] | [6] | [7] | [8] | [9] | [10] | [11] | [12] | [13] | [14] | [15] | [16]

C1COCCO1
inactive: [1] | [2] | [3] | [4] | [6] | [19] | [7] | [8] | [9] | [10] | [11] | [13] | [14] | [15] | [16]

CC(=O)CCc1ccc(O)cc1
inactive: [1] | [2] | [3] | [4] | [6] | [19] | [7] | [8] | [9] | [10] | [11] | [12] | [13] | [14] | [15] | [16] | [17]

CN1[C@@H]2CC[C@H]1CC(NC(=O)n1c(=O)[nH]c3ccccc31)C2 (stereo not given in full)
inactive: [1] | [2] | [3] | [4] | [5] | [6] | [7] | [8] | [9] | [10] | [11] | [12] | [13] | [14] | [15] | [16] | [17] | [18]

CCO[Si](CCCN=C=O)(OCC)OCC
inactive: [1] | [2] | [3] | [4] | [6] | [19] | [7] | [8] | [9] | [10] | [11] | [12] | [13] | [14] | [15] | [16]
